The source made the active and inactive calls. Rule for the calls: active = hit-call score of the fitted dose curve at least 0.9, where 1 is the maximum; inactive = score below 0.9.

For experiment [1], the target named is Bile acid receptor (Homo sapiens) (UniProt Q96RI1). The experiment is described as follows: ATG_IR1_CIS: Attagene CIS-FACTORIAL HepG2 Assay for human Nuclear Receptor Subfamily 1 Group H Member 4 (NR1H4), IR1 submotif (AID 2282946). As to conditions: IR1 reporter transcription, actives raise or lower the signal. In short, it runs like this:
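HepG2 cells transiently transfected with multiplexed cis-element reporter units read endogenous transcription factor activity. After 24 h compound exposure, reporter mRNA was quantified by RT-PCR, fluorescent labelling, HpaI digestion and capillary electrophoresis; bidirectional fitting versus DMSO baseline.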

Experiment [2] is described as follows: ATG_GRE_CIS: Attagene CIS-FACTORIAL HepG2 Assay for human Glucocorticoid Response Elements (GRE) (AID 2282947). As to conditions: HepG2 GRE cis-reporter, Attagene multiplex mRNA; actives raise or lower the signal. Put shortly:
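Reporter transcripts read by RT-PCR with capillary electrophoresis fluorescence after a 24 h chemical exposure of HepG2 cells transiently transfected with multiple cis-element reporter units. Gain or loss fitted against DMSO.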

The nature of experiment [3]: ATG_ISRE_CIS: Attagene CIS-FACTORIAL HepG2 Assay for human Interferon Regulatory Factor 1 (IRF1) binding to an Interferon-Stimulated Response Element (ISRE) (AID 2282948). To be noted: HepG2 ISRE cis-reporter (Attagene), mRNA transcription readout; actives raise or lower the signal. Put shortly: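 Read-out: fluorescent RT-PCR products resolved by capillary electrophoresis, reporting endogenous transcription factor activity via ISRE-driven reporter mRNA in transfected HepG2 cells dosed for 24 h; gain or loss fitted relative to DMSO.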

Experiment [4] in a line: ATG_M_32_CIS: Attagene CIS-FACTORIAL HepG2 Assay for M32 Transcription Factor (Internal Marker) (AID 2282949).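 Note: background control marker of the multiplexed CIS panel rather than a real target.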 To be noted: HepG2 Attagene cis-factorial M32 reporter, mRNA; actives raise or lower the signal. Put shortly: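 HepG2 human liver cells transiently transfected with cis-promoter-driven multiple reporter transcription units, dosed 24 h. Reporter mRNA quantified by RT-PCR, FAM-labelled primer extension, HpaI digest and capillary electrophoresis; bidirectional fit versus DMSO baseline.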

A short description of experiment [5]: ATG_M_06_CIS: Attagene CIS-FACTORIAL HepG2 Assay for M06 Transcription Factor (Internal Marker) (AID 2282950). To be noted: HepG2 Attagene CIS-FACTORIAL M06 internal marker reporter; actives raise or lower the signal. Put shortly: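 Fluorescence-labelled RT-PCR products from cis-promoter reporter units, cut with HpaI and resolved by capillary electrophoresis, give the signal. Cells are human HepG2, dosed for 24 h. Serves as background control, fitted relative to DMSO.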

Experiment [6] has as its target Hypoxia-inducible factor 1-alpha (Homo sapiens) (UniProt Q16665). The experiment in a line: ATG_HIF1a_CIS: Attagene CIS-FACTORIAL HepG2 Assay for human Hypoxia Inducible Factor 1 (HIF1A) (AID 2282951). As to conditions: HepG2 Attagene cis-factorial HIF1a reporter transcription; actives raise or lower the signal. Put shortly: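 HepG2 cells transiently transfected with multiplexed cis-promoter reporter units; reporter mRNA read 24 h after dosing by RT-PCR, 6-FAM primer-extension labelling, HpaI digestion and capillary electrophoresis. Bidirectional fit versus DMSO baseline.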

For experiment [7], the target named is Hepatocyte nuclear factor 6 (Homo sapiens) (UniProt Q9UBC0). The experiment in a line: ATG_HNF6_CIS: Attagene CIS-FACTORIAL HepG2 Assay for human Hepatocyte Nuclear Factor 6 (HNF6) (AID 2282952). As to conditions: HepG2 Attagene cis-factorial HNF6 reporter transcription; actives raise or lower the signal. Put shortly: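 Readout: fluorescent reporter-transcript fragments resolved by capillary electrophoresis after RT-PCR, reflecting endogenous factor activity in transfected HepG2. Exposure 24 h. Gain or loss of signal fitted bidirectionally against DMSO.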
Hepatocyte nuclear factor 6 (Homo sapiens), sequence (Q9UBC0 whole entry, looked up, the tested form may be a part): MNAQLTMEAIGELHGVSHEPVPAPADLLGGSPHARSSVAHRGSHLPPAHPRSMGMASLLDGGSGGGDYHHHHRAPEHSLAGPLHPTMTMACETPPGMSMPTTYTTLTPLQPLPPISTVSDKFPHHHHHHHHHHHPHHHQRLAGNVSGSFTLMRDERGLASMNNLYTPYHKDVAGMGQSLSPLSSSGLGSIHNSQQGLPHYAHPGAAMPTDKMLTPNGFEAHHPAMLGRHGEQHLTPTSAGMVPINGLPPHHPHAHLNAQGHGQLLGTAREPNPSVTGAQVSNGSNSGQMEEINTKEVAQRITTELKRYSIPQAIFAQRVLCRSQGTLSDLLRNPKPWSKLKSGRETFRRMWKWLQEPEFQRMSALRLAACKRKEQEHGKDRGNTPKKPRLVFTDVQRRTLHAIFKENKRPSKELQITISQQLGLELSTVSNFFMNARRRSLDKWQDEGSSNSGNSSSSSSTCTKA

Experiment [8] has as its target Heat shock factor protein 1 (Homo sapiens) (UniProt Q00613). The experiment in a line: ATG_HSE_CIS: Attagene CIS-FACTORIAL HepG2 Assay for human Heat Shock Transcription Factor 1 (HSE) (AID 2282953). To be noted: HepG2 HSE cis-reporter, Attagene RNA transcription; actives raise or lower the signal. In short, it runs like this:
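After a 24 h incubation with test chemical, transfected HepG2 cells were harvested for RNA; reporter transcripts were measured by RT-PCR and capillary electrophoresis. Values reflect gain or loss of signal relative to DMSO.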

Experiment [9] can be described thus: ATG_MRE_CIS: Attagene CIS-FACTORIAL HepG2 Assay for human Metal Responsive Element (MRE) (AID 2282954). As to conditions: HepG2 MRE cis-reporter transcription, Attagene multiplex; actives raise or lower the signal. In short, it runs like this:
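Endogenous MRE-dependent transcription read as reporter mRNA in transiently transfected human HepG2 cells at 24 h. RNA reverse-transcribed, PCR-amplified, labelled and resolved by capillary electrophoresis; gain or loss relative to DMSO.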

Experiment [10] addresses Paired box protein Pax-6 (Homo sapiens) (UniProt P26367). The experiment in a line: ATG_Pax6_CIS: Attagene CIS-FACTORIAL HepG2 Assay for human Paired Box 6 (PAX6) (AID 2282956). To be noted: HepG2 CIS-FACTORIAL PAX6 reporter transcription, RNA readout; actives raise or lower the signal. In short, it runs like this:
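Readout: reporter transcript fluorescence after RT-PCR and capillary electrophoresis. Cells: HepG2, transiently transfected with cis-regulated MRTUs. Exposure 24 h. Gain or loss of signal fitted bidirectionally relative to DMSO.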

Experiment [11] is described as follows: ATG_PXRE_CIS: Attagene CIS-FACTORIAL HepG2 Assay for human Pregnane X Receptor Element (PXRE) (AID 2282957). To be noted: HepG2 Attagene CIS-FACTORIAL PXRE reporter, mRNA; actives raise or lower the signal. In short, it runs like this:
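Read-out: fluorescence of reporter-specific RT-PCR products resolved by capillary electrophoresis, fitted bidirectionally relative to DMSO. Human HepG2 liver cells carried transfected cis-promoter reporter units and were exposed to chemicals for 24 h.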

Experiment [12] in a line: ATG_Sox_CIS: Attagene CIS-FACTORIAL HepG2 Assay for human SRY-box transcription factor (SOX) (AID 2282960). As to conditions: HepG2 Attagene cis-factorial SOX reporter, mRNA; actives raise or lower the signal. In short, it runs like this:
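HepG2 cells transiently transfected with cis-element-driven multiple reporter transcription units, dosed 24 h; reporter mRNA measured by RT-PCR, FAM labelling, HpaI digestion and capillary electrophoresis. Bidirectional fit versus DMSO baseline.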

In experiment [13] the target is Transcription factor Sp1 (Homo sapiens) (UniProt P08047). The experiment in a line: ATG_Sp1_CIS: Attagene CIS-FACTORIAL HepG2 Assay for human Specificity Protein 1 (Sp1) (AID 2282961). As to conditions: HepG2 Sp1 cis-reporter transcription, actives raise or lower the signal. In short, it runs like this: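 HepG2 cells transiently transfected with multiple reporter transcription units driven by cis-regulatory elements; Sp1-responsive reporter mRNA measured 24 h after dosing by RT-PCR and capillary electrophoresis fluorescence, fitted bidirectionally against DMSO baseline.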
Transcription factor Sp1 (Homo sapiens), sequence (P08047 whole entry, looked up): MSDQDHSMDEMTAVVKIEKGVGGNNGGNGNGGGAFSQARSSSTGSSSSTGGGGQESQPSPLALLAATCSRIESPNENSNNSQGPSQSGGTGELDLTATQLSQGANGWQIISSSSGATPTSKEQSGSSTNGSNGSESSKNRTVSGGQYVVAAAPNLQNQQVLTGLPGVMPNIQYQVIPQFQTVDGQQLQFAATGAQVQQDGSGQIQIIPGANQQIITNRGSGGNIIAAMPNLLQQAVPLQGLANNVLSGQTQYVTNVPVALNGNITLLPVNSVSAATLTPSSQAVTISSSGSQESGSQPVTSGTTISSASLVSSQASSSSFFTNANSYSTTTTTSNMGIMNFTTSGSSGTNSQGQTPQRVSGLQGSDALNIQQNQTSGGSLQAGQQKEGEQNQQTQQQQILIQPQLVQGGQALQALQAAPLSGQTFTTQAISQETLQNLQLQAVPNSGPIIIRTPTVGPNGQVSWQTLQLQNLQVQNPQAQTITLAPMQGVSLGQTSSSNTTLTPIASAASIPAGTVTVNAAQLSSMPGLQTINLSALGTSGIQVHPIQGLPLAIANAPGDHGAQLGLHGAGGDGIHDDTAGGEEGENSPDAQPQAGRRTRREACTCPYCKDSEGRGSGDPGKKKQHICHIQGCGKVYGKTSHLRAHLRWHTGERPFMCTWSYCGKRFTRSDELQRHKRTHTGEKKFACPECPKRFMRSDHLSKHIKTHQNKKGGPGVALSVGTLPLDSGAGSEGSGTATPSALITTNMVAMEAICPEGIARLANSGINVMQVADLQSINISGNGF

A short description of experiment [14]: ATG_SREBP_CIS: Attagene CIS-FACTORIAL HepG2 Assay for human Sterol Regulatory Element Binding (SREBP) (AID 2282962). To be noted: HepG2 Attagene cis-factorial SREBP reporter, mRNA; actives raise or lower the signal. In short, it runs like this:
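Readout: fluorescent reporter-transcript peaks resolved by capillary electrophoresis after RT-PCR. Cells were human HepG2 carrying transfected cis-promoter reporter constructs, dosed for 24 h. Gain or loss of signal was fitted against DMSO controls.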

The target of experiment [15] is Signal transducer and activator of transcription 3 (Homo sapiens) (UniProt P40763). The experiment is described as follows: ATG_STAT3_CIS: Attagene CIS-FACTORIAL HepG2 Assay for human Signal Transducer and Activator of Transcription 3 (STAT3) (AID 2282963). As to conditions: HepG2, Attagene cis-factorial STAT3 reporter transcription; actives raise or lower the signal. Put shortly:
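Readout is reporter transcript quantified by RT-PCR and capillary electrophoresis, with 6-FAM primer extension and HpaI digestion. Total RNA is taken 24 h after dosing transiently transfected HepG2 carrying cis-regulated reporter units. Bidirectional fit against DMSO.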

Experiment [16] is described as follows: ATG_TA_CIS: Attagene CIS-FACTORIAL HepG2 Assay for human TA Basal Promoter (AID 2282964). To be noted: HepG2 Attagene CIS-factorial TA basal promoter reporter; actives raise or lower the signal. Put shortly:
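Multiplexed mRNA reporter assay, HepG2, 24 h. Reporter cDNA amplified, 6-FAM primer-extended, HpaI-cut, CE-sized; DMSO = negative control and baseline.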

Experiment [17] in a line: ATG_TCF_b_cat_CIS: Attagene CIS-FACTORIAL HepG2 Assay for human T-Cell-Factor with beta-catenin (TCF/b-cat) (AID 2282965). As to conditions: HepG2 TCF/beta-catenin cis-reporter transcription, actives raise or lower the signal. Put shortly:
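Endogenous TCF/LEF activity read as reporter transcript level via RT-PCR and capillary electrophoresis fluorescence in transfected HepG2, 24 h exposure; gain or loss of signal fitted against DMSO controls.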

Experiment [18] in a line: ATG_PBREM_CIS: Attagene CIS-FACTORIAL HepG2 Assay for human Phenobarbital-responsive Enhancer Module (PBREM) (AID 2282955). As to conditions: HepG2 PBREM cis-reporter, Attagene multiplexed transcription; actives raise or lower the signal. Put shortly:
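HepG2 cells transiently transfected with multiple cis-regulated reporter transcription units; endogenous factor activity at the PBREM element measured as reporter mRNA 24 h after dosing, via RT-PCR and capillary electrophoresis of fluorescent fragments; bidirectional fitting versus DMSO.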

A short description of experiment [19]: ATG_PPRE_CIS: Attagene CIS-FACTORIAL HepG2 Assay for human Peroxisome Proliferator-activated Response Element (PPRE) (AID 2282958). To be noted: HepG2 PPRE cis-element reporter, Attagene transcription factor profiling; actives raise or lower the signal. Put shortly:
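HepG2 cells transiently transfected with multiplexed cis-element reporter units measure endogenous transcription factor activity. After 24 h compound exposure, reporter mRNA is quantified by RT-PCR, 6-FAM labeling, HpaI digestion and capillary electrophoresis; bidirectional fits are made against DMSO baseline.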

Experiment [20] can be described thus: ATG_RORE_CIS: Attagene CIS-FACTORIAL HepG2 Assay for human RAR-related Orphan Receptor Element (RORE) (AID 2282959). To be noted: HepG2 Attagene cis-factorial RORE reporter, mRNA; actives raise or lower the signal. In short, it runs like this: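 HepG2 cells transiently transfected with multiple cis-element reporter transcription units, exposed to chemical for 24 h. Reporter mRNA quantified by RT-PCR, 6-FAM primer-extension labeling, HpaI digestion and capillary electrophoresis; bidirectional fit versus DMSO baseline.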

Hypoxia-inducible factor 1-alpha (Homo sapiens), sequence (Q16665 whole entry, looked up): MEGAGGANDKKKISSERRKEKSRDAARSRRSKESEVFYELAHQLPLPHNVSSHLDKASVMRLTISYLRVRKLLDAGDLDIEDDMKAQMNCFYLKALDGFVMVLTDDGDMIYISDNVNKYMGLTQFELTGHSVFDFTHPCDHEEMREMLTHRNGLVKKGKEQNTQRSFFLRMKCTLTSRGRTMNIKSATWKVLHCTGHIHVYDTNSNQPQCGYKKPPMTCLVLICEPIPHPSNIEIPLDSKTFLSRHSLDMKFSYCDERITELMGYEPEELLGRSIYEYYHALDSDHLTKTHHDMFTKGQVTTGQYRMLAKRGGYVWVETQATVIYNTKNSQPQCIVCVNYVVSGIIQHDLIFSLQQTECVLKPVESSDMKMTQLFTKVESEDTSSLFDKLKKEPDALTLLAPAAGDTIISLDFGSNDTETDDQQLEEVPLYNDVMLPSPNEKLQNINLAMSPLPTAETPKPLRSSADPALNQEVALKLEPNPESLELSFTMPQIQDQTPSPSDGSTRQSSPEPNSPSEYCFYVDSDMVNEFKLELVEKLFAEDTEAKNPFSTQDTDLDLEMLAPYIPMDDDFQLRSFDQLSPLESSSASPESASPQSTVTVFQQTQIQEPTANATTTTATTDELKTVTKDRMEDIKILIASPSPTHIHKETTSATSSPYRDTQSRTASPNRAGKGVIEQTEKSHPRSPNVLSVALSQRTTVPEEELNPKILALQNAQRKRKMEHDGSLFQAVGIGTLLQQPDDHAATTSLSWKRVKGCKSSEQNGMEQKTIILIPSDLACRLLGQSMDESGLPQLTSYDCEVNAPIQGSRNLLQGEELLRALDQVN
Heat shock factor protein 1 (Homo sapiens), sequence (Q00613 whole entry, looked up): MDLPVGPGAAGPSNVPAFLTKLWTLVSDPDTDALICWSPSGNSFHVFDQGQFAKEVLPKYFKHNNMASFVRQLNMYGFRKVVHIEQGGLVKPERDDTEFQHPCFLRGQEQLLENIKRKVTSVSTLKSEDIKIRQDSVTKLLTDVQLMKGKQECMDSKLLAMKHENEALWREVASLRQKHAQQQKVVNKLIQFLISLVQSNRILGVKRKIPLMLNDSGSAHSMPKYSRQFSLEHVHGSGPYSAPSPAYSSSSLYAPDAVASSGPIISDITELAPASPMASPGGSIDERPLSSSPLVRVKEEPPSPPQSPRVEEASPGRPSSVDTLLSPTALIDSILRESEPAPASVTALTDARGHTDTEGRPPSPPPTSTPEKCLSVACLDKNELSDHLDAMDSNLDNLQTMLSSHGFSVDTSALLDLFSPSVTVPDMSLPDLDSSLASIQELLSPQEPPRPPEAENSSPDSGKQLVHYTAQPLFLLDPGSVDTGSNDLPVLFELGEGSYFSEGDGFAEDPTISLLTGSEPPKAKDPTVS
Paired box protein Pax-6 (Homo sapiens), sequence (P26367 whole entry, looked up): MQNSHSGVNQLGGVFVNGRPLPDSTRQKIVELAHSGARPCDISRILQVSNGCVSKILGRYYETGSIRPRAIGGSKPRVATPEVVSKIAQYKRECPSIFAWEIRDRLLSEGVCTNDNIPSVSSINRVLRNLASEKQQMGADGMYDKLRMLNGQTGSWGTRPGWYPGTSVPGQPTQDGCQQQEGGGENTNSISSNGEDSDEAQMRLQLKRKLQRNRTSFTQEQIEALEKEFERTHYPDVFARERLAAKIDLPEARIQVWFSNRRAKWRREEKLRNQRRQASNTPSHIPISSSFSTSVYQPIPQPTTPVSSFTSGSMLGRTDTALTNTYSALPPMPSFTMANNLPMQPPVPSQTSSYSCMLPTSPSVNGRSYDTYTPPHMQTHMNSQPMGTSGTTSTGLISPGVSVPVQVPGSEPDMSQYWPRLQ
Bile acid receptor (Homo sapiens), sequence (Q96RI1 whole entry, looked up): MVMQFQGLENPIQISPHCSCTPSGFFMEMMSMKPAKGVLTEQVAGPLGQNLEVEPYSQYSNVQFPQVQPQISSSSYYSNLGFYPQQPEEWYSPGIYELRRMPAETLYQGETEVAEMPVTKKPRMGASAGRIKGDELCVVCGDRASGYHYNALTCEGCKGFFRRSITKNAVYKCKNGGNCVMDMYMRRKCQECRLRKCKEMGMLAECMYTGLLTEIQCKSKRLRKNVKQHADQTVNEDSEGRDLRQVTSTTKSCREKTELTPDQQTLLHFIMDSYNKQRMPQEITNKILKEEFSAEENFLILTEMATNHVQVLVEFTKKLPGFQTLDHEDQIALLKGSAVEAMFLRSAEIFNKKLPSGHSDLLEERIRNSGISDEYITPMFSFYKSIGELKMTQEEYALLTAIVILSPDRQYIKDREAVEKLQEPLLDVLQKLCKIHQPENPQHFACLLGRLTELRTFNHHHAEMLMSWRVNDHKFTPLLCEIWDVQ
Signal transducer and activator of transcription 3 (Homo sapiens), sequence (P40763 whole entry, looked up): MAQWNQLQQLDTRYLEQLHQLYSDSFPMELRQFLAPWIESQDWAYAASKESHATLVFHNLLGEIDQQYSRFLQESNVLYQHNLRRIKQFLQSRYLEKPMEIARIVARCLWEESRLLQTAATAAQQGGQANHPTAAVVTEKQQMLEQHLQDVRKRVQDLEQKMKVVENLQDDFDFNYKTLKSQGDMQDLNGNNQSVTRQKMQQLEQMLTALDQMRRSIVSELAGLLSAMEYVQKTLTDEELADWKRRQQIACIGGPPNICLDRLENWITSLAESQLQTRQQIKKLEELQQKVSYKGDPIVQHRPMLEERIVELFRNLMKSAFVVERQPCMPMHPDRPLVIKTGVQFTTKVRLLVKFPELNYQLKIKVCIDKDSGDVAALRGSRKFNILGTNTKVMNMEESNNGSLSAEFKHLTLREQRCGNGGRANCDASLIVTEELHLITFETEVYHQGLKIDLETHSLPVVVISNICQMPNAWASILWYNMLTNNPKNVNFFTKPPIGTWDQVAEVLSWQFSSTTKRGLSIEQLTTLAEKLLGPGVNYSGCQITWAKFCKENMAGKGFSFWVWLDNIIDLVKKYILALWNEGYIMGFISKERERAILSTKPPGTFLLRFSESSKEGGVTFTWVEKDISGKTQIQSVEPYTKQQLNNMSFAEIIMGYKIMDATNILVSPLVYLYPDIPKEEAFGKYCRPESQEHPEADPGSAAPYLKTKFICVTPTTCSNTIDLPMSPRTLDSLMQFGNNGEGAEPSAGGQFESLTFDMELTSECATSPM

Turning to `Clc1nc2ccccc2s1`, the outcome in experiment [1], in experiment [2], in [3], in experiment [4], in experiment [5] and in experiment [6] was inactive. The result in [7], in experiment [8], in experiment [9], in experiment [10], in [11] and in experiment [12] was inactive. For the same compound, the outcome in [13], in [14], in experiment [15], in [16] and in experiment [17] was inactive.
With `CC=CC(F)(F)C(F)(F)C(F)(F)F`, the compound was called inactive in experiment [1], in experiment [2], in experiment [3], in experiment [4], in experiment [5] and in experiment [6]. Further, the outcome in experiment [8], in experiment [9], in experiment [18], in experiment [10], in experiment [11] and in [19] was inactive. Further, the outcome in experiment [13], in [14], in [15], in experiment [16] and in [17] was inactive.
Take `C=C(C)CCO`: the result in experiment [1], in experiment [2], in [3], in [4], in experiment [5] and in experiment [6] was inactive. For the same compound, the outcome in [7], in [8], in experiment [9], in experiment [10], in [20] and in experiment [13] was inactive. The compound was called inactive in experiment [14], in experiment [15], in [16] and in [17]. Moreover, the AC50 – broadly, the concentration at which the activity in the assay is half-maximal – in [11] is 5.16 µM (active).
Regarding `CCCCCCCCO[C@@H]1O[C@H](CO)[C@@H](O)[C@H](O)[C@H]1O`, the compound was classed as inactive in experiment [1], in experiment [2], in [3], in experiment [4], in [5] and in experiment [6]. For the same compound, the call in [7], in [8], in experiment [9], in [10], in experiment [11] and in [19] was inactive. Moreover, the compound was classed as inactive in experiment [12], in [13], in experiment [14], in experiment [15] and in experiment [17].

The values above are taken from PubChem BioAssay (EPA / NIEHS).
